Measured values: PubChem BioAssay (EPA / NIEHS)
Some structures have more than one record in an assay (separate samples or runs), and their calls can disagree. The source made the active and inactive calls. How the source made its calls: active means hit-call score of the fitted dose curve at least 0.9, where 1 is the maximum; inactive means score below 0.9.

Test: CEETOX_H295R_OHPREG: CeeTox H295R High-throughput Steroidogenesis Assay for OH-Pregnenolone (OHPREG) (AID 2283434)
Settings: actives raise or lower the signal
Experimental: CEETOX_H295R is a cell-based, multiplexed-readout assay that uses H295R, a human adrenal gland cell line, with measurements taken at 48 hours after chemical dosing in a 96-well plate.CEETOX_H295R_OHPREG is one of 23 assay component(s) measured or calculated from the CEETOX_H295R assay. It is designed to make measurements of hormone induction, a form of inducible reporter, as detected with […] by HPLC-MS-MS technology.Data from the assay component CEETOX_H295R_OHPREG was analyzed into 1 assay endpoint. This assay endpoint, CEETOX_H295R_OHPREG, was analyzed with bidirectional fitting relative to DMSO as the negative control and baseline of activity. Using a type of inducible reporter, gain or loss-of-signal activity using HPLC-MS-MS was used to understand synthesis of 17alpha-hydroxypregnenolone in H295R cell line at 48hr of chemical exposure. To generalize the intended target to other relatable targets, this assay endpoint is annotated to the steroid hormone intended target family, where the subfamily is progestagens.
Cell culture and media preparation procedures were conducted in accordance with OECD Test No. 456 guidelines, with minor modifications. H295R cells (ATCC CRL-2128) were expanded for 5 passages and frozen in batches in liquid nitrogen. Prior to the steroidogenesis assay, H295R cells were thawed and passed at least 4 times. The maximum passage was 10. Cells were maintained in a 1:1 mixture of DMEM/F12 supplemented with 5ml/L ITS+ Premix (BD Bioscience) and 12.5 ml/L Nu-Serum (BD Bioscience). After seeding cells into 96-well plates at 50-60% confluency, cells were allowed to adhere overnight. Prior to chemical testing, culture medium was replaced with 175 uL medium containing 10 uM forskolin to stimulate steroidogenesis for 48 hours. Following prestimulation, forskolin medium was replaced with medium containing test chemical solubilized in DMSO (ensuring a final concentration of 0.1% DMSO). Test chemicals were incubated for 48 hours, then the medium was removed and split into 2 vials containing approximately 75uL each, and stored at -80 C prior to hormone analysis. For steroid quantification, media samples were shipped to OpAns, LLC (Durham, NC) on dry ice, and samples were thawed to room temperature prior to liquid-liquid extraction. Steroid hormones were extracted from media samples using methyl tertbutyl ether (MTBE). An extra derivatization with dansyl chloride was included for estrogen (estrone and estradiol) detection only. Steroid hormones were separated by HPLC, eluted using a reverse phase C18 gradient with electrospray positive ionization, followed by quantification by tandem mass spectrometry (MS/MS). Data were acquired on a MassHunter Workstation Acquisition version B03.01 (Agilent Technologies, Inc.) and processed using MassHunter Quantitative Analysis for QQQ. Accuracy was determined for each hormone analyte from 3 standards to determine upper and lower limits of quantification (ULOQ and LLOQ, respectively) using a 7-point standard curve. Precision and accuracy of the extraction and quantification methods were calculated as the percent relative standard deviation (%RSD) of the spiked standards and percent spiked standard recovered, respectively. The goal was to achieve 100% accuracy (i.e., recover all spiked-in standard at quantification with minimal loss during run time) and good precision (i.e., have %RSD <15% to ensure reproducibility). Test medium was removed following chemical exposure, and cell viability was evaluated in the same wells by MTT. MTT procedures were as follows: after removal of test medium, 500 uL of 0.5 mg/ml of 3-[4,5-dimethylthiazol-2-y]2,5-diphenyltetrazoliumbromide solution was added to the cells. Following a 4-hour incubation at 37 C and 5% CO2 to allow formazan-crystal formation, the MTT solution was removed and blue formazan salt crystals were solubilized using 500uL anhydrous isopropanol with shaking for 20 minutes. […]

Structure (SMILES) | AC50 | outcome
CCOP(=S)(OCC)Oc1nc(Cl)c(Cl)cc1Cl | 80.5 µM (active) | 
C(=NC1CCCCC1)=NC1CCCCC1 |  | inactive
CCCCCCCCC(=O)NCc1ccc(O)c(OC)c1 |  | inactive
C[C@]12CCC(=O)C[C@@H]1CC[C@@H]1[C@@H]2CC[C@]2(C)[C@@H](O)CC[C@@H]12 | 0.0791 µM (active) | 
CC(C)OC(=O)Nc1ccccc1 |  | inactive
C1CCC(NC2CCCCC2)CC1 |  | inactive
Fc1ccc(C2(Cn3cncn3)OC2c2ccccc2Cl)cc1 (stereo not drawn) | 0.645 µM (active) | 
C=CC(=O)N(C)C |  | inactive
O=C(Cc1ccccc1)c1ccccc1 |  | inactive
NNC(=S)NN | 50 µM (active) | 
CCOP(=S)(OCC)SCCS(=O)(=O)CC |  | inactive
C[C@]12CC[C@H](O)CC1=CC[C@@H]1[C@@H]2CC[C@]2(C)C(=O)CC[C@@H]12 | 14.1 µM (active) | 
O=C(Nc1ccc2[nH]ccc2c1)c1cc2cc(F)ccc2n1Cc1cccc(F)c1 | 1.11 µM (active) | 
Oc1ccc(-c2ccccc2)cc1 | 74.2 µM (active) | 
COP(=O)(OC)O/C(=C\Cl)c1cc(Cl)c(Cl)cc1Cl |  | inactive
COc1cc(-c2ccc(N)c(OC)c2)ccc1N | 82.6 µM (active) | inactive
CCOP(=S)(OCC)SCSP(=S)(OCC)OCC | 14.9 µM (active) | 
CC12CC1(C)C(=O)N(c1cc(Cl)cc(Cl)c1)C2=O (stereo not drawn) |  | inactive
C[C@@H]1C[C@@H]([C@H](O)CC2CC(=O)NC(=O)C2)C(=O)[C@@H](C)C1 |  | inactive
CN(CCCC(=O)c1cccnc1)N=O |  | inactive
Nc1ccc(-c2ccc(N)c(Cl)c2)cc1Cl |  | inactive
CC1(C)CCC(Cc2ccc(Cl)cc2)C1(O)Cn1cncn1 (stereo not drawn) | 0.143 µM (active) | 
